Measurements reported in ChEMBL document CHEMBL3988442, “University of Dundee, Small-Polar-MMV Screening Library” (2021).
Entries with a potency or affinity are not part of this list.

What follows are compounds tested against Protein translocase subunit SecA (Escherichia coli (strain K12)) (UniProt P10408) (assay: Assay to Identify E. coli SecA ATPase Inhibitors). Details: 30 µM.
Format: functional
Parameters: scale not given: direction of the effect not stated beside the values

Sequence of Protein translocase subunit SecA (Escherichia coli (strain K12)) (P10408 whole entry): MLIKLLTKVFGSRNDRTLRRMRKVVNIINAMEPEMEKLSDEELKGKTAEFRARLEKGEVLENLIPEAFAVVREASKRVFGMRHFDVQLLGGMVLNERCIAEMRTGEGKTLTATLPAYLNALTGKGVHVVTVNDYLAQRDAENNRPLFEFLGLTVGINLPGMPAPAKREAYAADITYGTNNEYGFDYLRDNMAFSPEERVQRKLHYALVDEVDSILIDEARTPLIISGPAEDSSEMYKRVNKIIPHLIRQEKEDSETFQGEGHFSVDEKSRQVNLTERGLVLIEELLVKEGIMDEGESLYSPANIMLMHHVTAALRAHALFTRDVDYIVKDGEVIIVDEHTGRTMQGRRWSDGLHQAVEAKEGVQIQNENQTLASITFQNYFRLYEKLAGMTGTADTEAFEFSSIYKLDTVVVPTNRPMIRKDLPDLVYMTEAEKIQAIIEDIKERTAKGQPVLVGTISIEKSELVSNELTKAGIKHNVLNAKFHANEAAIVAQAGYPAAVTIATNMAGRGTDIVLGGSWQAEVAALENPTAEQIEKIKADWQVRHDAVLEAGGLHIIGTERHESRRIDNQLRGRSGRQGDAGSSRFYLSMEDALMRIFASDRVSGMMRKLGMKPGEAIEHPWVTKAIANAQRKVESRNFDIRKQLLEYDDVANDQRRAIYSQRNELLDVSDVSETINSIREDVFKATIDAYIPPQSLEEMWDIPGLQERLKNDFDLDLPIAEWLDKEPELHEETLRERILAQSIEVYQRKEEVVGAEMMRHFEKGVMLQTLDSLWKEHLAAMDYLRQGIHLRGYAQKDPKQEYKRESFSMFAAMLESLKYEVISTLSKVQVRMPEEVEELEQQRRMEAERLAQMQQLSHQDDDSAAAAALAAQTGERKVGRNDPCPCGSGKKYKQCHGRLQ

SMILES | Percent Effect [%]
CC(C)(C)c1cnc(CN2CCCC2Cn2cccn2)o1 (stereo not drawn) | -0.386
Cc1nc(C)c(C(=O)NCCNC(=O)Cc2ccccc2)s1 | -3.47
CC(C)NC(=O)c1n[nH]c(-n2cnnc2)n1 | -5.17
CC(C)C1CN(C(=O)c2ccc(N3CCCC3)nc2)CCS1 (stereo not drawn) | -4.92
O=C(NC1CC1)[C@@H]1CCO[C@@H]2CCN(Cc3ccsc3)C[C@H]21 | -3.17
Cc1cc(CN(C)C2CCCN(c3cccnn3)C2)on1 (stereo not drawn) | -4.98
CN(Cc1ccc(F)cc1)C(=O)CN1CCOC(Cn2cncn2)C1 (stereo not drawn) | 0.893
CC(C)COC(C)C(=O)NCc1cc(F)cc(F)c1 (stereo not drawn) | -1.7
COCCC(=O)N1CCN(C)c2ncccc2C1 | -4.6
Cn1cc(N2CCC3(CCN(Cc4nccs4)C3)C2=O)cn1 (stereo not drawn) | -2.64
O=C(CCc1nccs1)N1CCN(c2ccccc2F)CC1 | -4.98
CNC(=O)CCNC(=O)c1cccc(Cn2nc(C)cc2C)c1 | -1.98
Cc1cc(C)cc(OCCC(=O)N2CCCC(n3cncn3)C2)c1 (stereo not drawn) | -0.911
O=C(CSc1ccccc1Cl)NS(=O)(=O)c1ccc2c(c1)OCCO2 | -4.83
O=c1ccc(-c2cccs2)nn1CN1CCCCCC1 | -4.24
O=C(NCCOc1ncc(Cl)cc1Cl)c1ccncc1 | -9.07
COc1cccc(OCC2CCCN(C(=O)c3cnc(C)nc3O)C2)c1 (stereo not drawn) | 0.517
CCc1cccc(NS(=O)(=O)c2cc3c(c(C(=O)O)c2)OCCO3)c1 | -5.6
CC(C)S(=O)(=O)NCC1CCCN(C(=O)c2ccc3c(c2)OCCO3)C1 (stereo not drawn) | -6.68
Cc1cnccc1CN1C[C@@H](O)[C@H](Oc2cccc(F)c2)C1 | -3.16

SMILES | Percent Effect [%]
CC1CN(C(=O)NCCCn2cncn2)CCO1 (stereo not drawn) | -2.77
CCCc1nc(CN2CCOC(CNc3cccnn3)C2)cs1 (stereo not drawn) | -3.31
Cc1ccc(NC2CCN(C(=O)c3cccn3C)CC2)nn1 | -10.3
Cc1ccc(CNC(=O)Cn2ncc3c2c(C)nn3C)cc1 | 0.175
O=C(N[C@@H]1CN(Cc2ccccc2)C[C@@H]2CCCO[C@@H]21)C1CC1 | 3.31
Fc1ccc(OCCCN2CCOC(Cn3cncn3)C2)cc1 (stereo not drawn) | -1.31
Cc1cc(C)c(CNC(=O)NCC(O)c2cccc(F)c2)c(=O)[nH]1 (stereo not drawn) | -7
O=C(CCn1ccc2cc(Br)ccc21)NCc1ccc(C(=O)O)cc1 | -5.12
O=C(NCc1ccc(OCC2CC2)nc1)c1c(F)cccc1F | -0.518
CSc1nccn1-c1cccc(C(=O)NCCCN2CCOCC2)c1 | -3.34
CC(C)c1nn(C)c(N(C)C)c1CNCc1ccc2c(c1)OCO2 | -3
CC(Oc1ccccc1C(F)(F)F)C(=O)NCC(N)=O (stereo not drawn) | -4.95
O=c1n(CCSCc2ccccc2F)nc2ccccn12 | -4.09
Cc1noc(C)c1C1CCCN1C(=O)CN1CC2(CCNCC2)OC1=O (stereo not drawn) | -6.39
CN(CC1CCCO1)C1CCN(CCc2ccccn2)CC1 (stereo not drawn) | -1.45
N#Cc1cccc(S(=O)(=O)NC(=O)COC2CCCC2)c1 | -0.529
COc1cccc(OCC(=O)NS(=O)(=O)c2ccc(C)s2)c1 | -3.05
Cn1ccnc1-c1ccccc1C(=O)N1CCc2c(nc(N)[nH]c2=O)C1 | -3.72
CN(C)C(=O)CN1C[C@@H]2CC[C@H](C1)N(C(=O)CCn1cncn1)C2 | -2.58

What follows are compounds tested against T1, Ubiquitin-activating enzyme e1, putative (Leishmania donovani (strain BPK282A1)) (UniProt E9BSI1) (assay: Leishmania donovani Ubiquitin Activating Enzyme (LdE1)). Details: 30 µM.
T1 sequence (whole entry): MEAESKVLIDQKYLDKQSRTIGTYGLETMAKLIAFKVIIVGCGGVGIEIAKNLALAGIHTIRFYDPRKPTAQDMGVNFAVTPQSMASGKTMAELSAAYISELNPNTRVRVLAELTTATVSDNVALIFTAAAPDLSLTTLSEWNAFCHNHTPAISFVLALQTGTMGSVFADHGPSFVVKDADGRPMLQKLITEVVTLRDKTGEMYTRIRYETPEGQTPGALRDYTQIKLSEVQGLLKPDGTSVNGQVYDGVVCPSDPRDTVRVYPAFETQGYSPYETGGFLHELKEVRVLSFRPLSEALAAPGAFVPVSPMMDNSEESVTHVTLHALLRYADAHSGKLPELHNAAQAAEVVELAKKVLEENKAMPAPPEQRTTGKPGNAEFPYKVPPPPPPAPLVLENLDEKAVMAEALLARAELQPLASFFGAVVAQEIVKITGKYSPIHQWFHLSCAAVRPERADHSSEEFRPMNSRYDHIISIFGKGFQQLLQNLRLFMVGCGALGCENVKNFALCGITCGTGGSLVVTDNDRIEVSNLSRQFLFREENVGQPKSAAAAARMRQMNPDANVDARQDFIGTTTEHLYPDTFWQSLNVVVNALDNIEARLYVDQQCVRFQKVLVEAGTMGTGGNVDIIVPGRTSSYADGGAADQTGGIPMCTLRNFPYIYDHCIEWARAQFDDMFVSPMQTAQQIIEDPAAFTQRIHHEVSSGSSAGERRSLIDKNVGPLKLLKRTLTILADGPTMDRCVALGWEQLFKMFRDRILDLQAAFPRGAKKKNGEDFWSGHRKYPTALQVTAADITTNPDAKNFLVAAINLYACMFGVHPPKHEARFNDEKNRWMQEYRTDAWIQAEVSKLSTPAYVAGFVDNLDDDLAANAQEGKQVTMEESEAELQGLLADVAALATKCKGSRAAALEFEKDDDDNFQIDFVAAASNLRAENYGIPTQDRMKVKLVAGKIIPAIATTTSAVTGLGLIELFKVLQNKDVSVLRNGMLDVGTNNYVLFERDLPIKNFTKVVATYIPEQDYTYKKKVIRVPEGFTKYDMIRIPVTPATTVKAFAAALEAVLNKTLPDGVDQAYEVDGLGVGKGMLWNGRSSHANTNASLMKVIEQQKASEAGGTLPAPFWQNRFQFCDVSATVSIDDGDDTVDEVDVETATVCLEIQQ
Format: functional
Parameters: scale not given: direction of the effect not stated beside the values

SMILES | Percent Effect [%]
CC(C)(C)c1cnc(CN2CCCC2Cn2cccn2)o1 (stereo not drawn) | 0
Cc1nc(C)c(C(=O)NCCNC(=O)Cc2ccccc2)s1 | 16.2
CC(C)NC(=O)c1n[nH]c(-n2cnnc2)n1 | 9.33
CC(C)C1CN(C(=O)c2ccc(N3CCCC3)nc2)CCS1 (stereo not drawn) | 2.6
O=C(NC1CC1)[C@@H]1CCO[C@@H]2CCN(Cc3ccsc3)C[C@H]21 | -8.11
Cc1cc(CN(C)C2CCCN(c3cccnn3)C2)on1 (stereo not drawn) | -2.67
CN(Cc1ccc(F)cc1)C(=O)CN1CCOC(Cn2cncn2)C1 (stereo not drawn) | 17.7
CC(C)COC(C)C(=O)NCc1cc(F)cc(F)c1 (stereo not drawn) | 2.6
COCCC(=O)N1CCN(C)c2ncccc2C1 | 2.6
Cn1cc(N2CCC3(CCN(Cc4nccs4)C3)C2=O)cn1 (stereo not drawn) | 2.7
O=C(CCc1nccs1)N1CCN(c2ccccc2F)CC1 | 7.59
CNC(=O)CCNC(=O)c1cccc(Cn2nc(C)cc2C)c1 | 4.17
Cc1cc(C)cc(OCCC(=O)N2CCCC(n3cncn3)C2)c1 (stereo not drawn) | -8.11
O=C(CSc1ccccc1Cl)NS(=O)(=O)c1ccc2c(c1)OCCO2 | -21.1
O=c1ccc(-c2cccs2)nn1CN1CCCCCC1 | -4
O=C(NCCOc1ncc(Cl)cc1Cl)c1ccncc1 | 0
COc1cccc(OCC2CCCN(C(=O)c3cnc(C)nc3O)C2)c1 (stereo not drawn) | 8.11
CCc1cccc(NS(=O)(=O)c2cc3c(c(C(=O)O)c2)OCCO3)c1 | 1.27
CC(C)S(=O)(=O)NCC1CCCN(C(=O)c2ccc3c(c2)OCCO3)C1 (stereo not drawn) | 5.48
Cc1cnccc1CN1C[C@@H](O)[C@H](Oc2cccc(F)c2)C1 | 1.35

SMILES | Percent Effect [%]
CC1CN(C(=O)NCCCn2cncn2)CCO1 (stereo not drawn) | 7.89
CCCc1nc(CN2CCOC(CNc3cccnn3)C2)cs1 (stereo not drawn) | 2.7
Cc1ccc(NC2CCN(C(=O)c3cccn3C)CC2)nn1 | 7.79
Cc1ccc(CNC(=O)Cn2ncc3c2c(C)nn3C)cc1 | 4
O=C(N[C@@H]1CN(Cc2ccccc2)C[C@@H]2CCCO[C@@H]21)C1CC1 | 10.7
Fc1ccc(OCCCN2CCOC(Cn3cncn3)C2)cc1 (stereo not drawn) | -3.8
Cc1cc(C)c(CNC(=O)NCC(O)c2cccc(F)c2)c(=O)[nH]1 (stereo not drawn) | 7.89
O=C(CCn1ccc2cc(Br)ccc21)NCc1ccc(C(=O)O)cc1 | 2.63
O=C(NCc1ccc(OCC2CC2)nc1)c1c(F)cccc1F | 2.63
CSc1nccn1-c1cccc(C(=O)NCCCN2CCOCC2)c1 | 18.4
CC(C)c1nn(C)c(N(C)C)c1CNCc1ccc2c(c1)OCO2 | 7.89
CC(Oc1ccccc1C(F)(F)F)C(=O)NCC(N)=O (stereo not drawn) | 5.41
O=c1n(CCSCc2ccccc2F)nc2ccccn12 | 7.79
Cc1noc(C)c1C1CCCN1C(=O)CN1CC2(CCNCC2)OC1=O (stereo not drawn) | 0
CN(CC1CCCO1)C1CCN(CCc2ccccn2)CC1 (stereo not drawn) | 0
N#Cc1cccc(S(=O)(=O)NC(=O)COC2CCCC2)c1 | 26
COc1cccc(OCC(=O)NS(=O)(=O)c2ccc(C)s2)c1 | 15.2
Cn1ccnc1-c1ccccc1C(=O)N1CCc2c(nc(N)[nH]c2=O)C1 | 7.79
CN(C)C(=O)CN1C[C@@H]2CC[C@H](C1)N(C(=O)CCn1cncn1)C2 | 5.41
